Measurements from PubChem BioAssay (NCATS).
Records with an inconclusive call do not appear. Where a call stands in place of a potency, no number is given. The source made the active and inactive calls. Calls follow the shape of the dose curve; as a rule, active = well fitted curve in the direction sought with a large enough effect; inconclusive = small, poorly fitted or top-dose-only effect, or another doubt; inactive = no such curve, though single readings can be large; an effect the other way counts as inactive or inconclusive.

Assays:
[1] = molecular target: Cellular tumor antigen p53 (Homo sapiens) (UniProt P04637); assay: Primary qHTS for small molecule compounds that upregulate eGFP-tagged delta133p53alpha (in N-terminal) cells. (AID 2060322); details: NCI-H358 eGFP-delta133p53alpha fluorescence, 24 h; activation: stronger effect = higher value; also: nearly all actives have a fitted effect of over 75% in size; also: potency is read from the fitted curve at half-maximal effect;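 as to activation: cells pre-induced with doxycycline then dosed without doxycycline; series mostly up to about 56 µM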
Sequence of Cellular tumor antigen p53 (Homo sapiens) (P04637 whole entry, looked up): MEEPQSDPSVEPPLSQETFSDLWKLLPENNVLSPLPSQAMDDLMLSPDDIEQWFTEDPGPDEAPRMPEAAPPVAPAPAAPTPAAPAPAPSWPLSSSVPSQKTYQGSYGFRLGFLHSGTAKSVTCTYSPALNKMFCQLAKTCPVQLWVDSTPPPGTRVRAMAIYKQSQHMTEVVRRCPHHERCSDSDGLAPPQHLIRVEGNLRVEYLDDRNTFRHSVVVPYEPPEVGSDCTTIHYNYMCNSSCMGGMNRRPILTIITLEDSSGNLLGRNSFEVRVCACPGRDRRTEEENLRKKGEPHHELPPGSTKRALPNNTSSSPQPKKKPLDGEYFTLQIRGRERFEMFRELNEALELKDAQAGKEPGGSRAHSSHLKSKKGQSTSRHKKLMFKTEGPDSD
Procedure, shortened: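 NCI-H358 cells pre-induced 24 h with 10 ng/ml doxycycline for eGFP-delta133p53alpha, plated dox-free and exposed 24 h at 37C to titrated compounds. Fixed, Hoechst-stained; gated GFP peak intensity by laser scanning cytometry, normalized to DMSO (0%) and 57.5 uM 5-azacytidine (100%).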

[2] = molecular target: Aldehyde dehydrogenase, mitochondrial (Homo sapiens) (UniProt P05091); assay: qHTS for Inhibitors of the Aldehyde Dehydrogenase Family (ALDH2) Primary screen (AID 2061308); also: nearly all actives have a fitted effect of over 55% in size
[3] = molecular target: Retinaldehyde dehydrogenase 3 (Homo sapiens) (UniProt P47895); assay: qHTS for Inhibitors of the Aldehyde Dehydrogenase Family (ALDH1A3) Primary screen (AID 2061315)

Compound | activation [1] | Potency [2] | Potency [3] | Potency [1] | activity change, negative = inhibition [2] | activity change, negative = inhibition [3]
COC1OC(OC)C(O)(CCC2(C)C(C)CCC3(C)C2CC(O)C(O)C32CO2)C1O (stereo not drawn) | 0.763% (inactive) | inactive | inactive |  |  | 
CCC(=O)O[C@H]1C(C)(C)[C@H]([C@@H](O)C(=O)OC)[C@]2(C)C(=O)[C@@]1(O)[C@H]1O[C@]13C1CC(=O)O[C@@H](c4ccoc4)[C@]1(C)CCC32 (stereo partly drawn) | -20.6% (inactive) | inactive | inactive |  |  | 
Cc1cc2c(c(=O)o1)C=C1CC[C@H]([C@H](C)Cn3cnc(=N)c4[nH]cnc43)C[C@@H]1O2 | 14.3% (inactive) | inactive | inactive |  |  | 
CC1CC(=O)C2=C(O1)OC1(C)CCC3C(C)(C)C4OC4C(=O)C3(C)C1C2 (stereo not drawn) | 16.1% (inactive) | inactive | inactive |  |  | 
COCC(=O)N1CCc2cc(-c3csc(NC(=O)c4cc(OC)cc(OC)c4)n3)ccc21 | 13.7% (inactive) | inactive | inactive |  |  | 
C=CC1(C)CC(O)C(C(=C)C(=O)OC)C(O)C1C(=C)CO (stereo not drawn) | -14.5% (inactive) | inactive | inactive |  |  | 
CC(=O)O[C@H]1C[C@@](O)(C(C)C)C2[C@@H](OC(=O)c3ccc(O)cc3)C[C@@]3(C)O[C@H]3C[C@]21C (stereo partly drawn) | -6.11% (inactive) | inactive | inactive |  |  | 
CCCOc1ccc(-c2nc(OC)c3ccccc3n2)cc1 | -5.67% (inactive) | inactive | inactive |  |  | 
COc1ccc(C2(CNC(=O)[C@](C)(Cc3c[nH]c4ccccc34)NC(=O)Nc3ccc([N+](=O)[O-])cc3)CCCCC2)nc1 | 12.9% (inactive) | inactive | inactive |  |  | 
CC(=O)O[C@H](C[C@@H](C)[C@H]1C(=O)[C@H](O)[C@@]2(C)[C@@H]3CCC4C(C)(C)[C@@H](O[C@@H]5OC[C@H](O)[C@H](O)[C@H]5O)CC[C@@]45C[C@@]35CC[C@]12C)[C@@H]1OC1(C)C (stereo partly drawn) | 8.04% (inactive) | inactive | inactive |  |  | 
CC1=CC(=O)CC(C)(C)[C@@]1(O)/C=C/C(C)O[C@@H]1O[C@H](CO)[C@@H](O)[C@H](O)[C@H]1O (stereo partly drawn) | 15.3% (inactive) | inactive | inactive |  |  | 
CN(C)C/C=C/C(=O)Nc1cc2c(Nc3ccc(F)c(Cl)c3)ncnc2cc1OC1CCOC1 (stereo not drawn) |  | inactive | inactive | 7.57 µM (active) |  | 
COc1cc(/C=C/C(=O)O[C@H]2C[C@@H]3C(C(=O)O)=CO[C@@H](O[C@@H]4O[C@H](CO)[C@@H](O)[C@H](O)[C@H]4O)[C@@H]3[C@H]2C)ccc1O | -2.29% (inactive) | inactive | inactive |  |  | 
CC1(C(=O)O)CCCC2(C)C1CCC13CC(CCC21)C1(CO)OC31 (stereo not drawn) | -9.16% (inactive) | inactive | inactive |  |  | 
C=CC(C)(O)CC/C=C(\C)C(=O)OCC1OC(OC2CCC3(C)C(CCC4(C)C3CC=C3C5CC(C)(C)C(O)CC5(C(=O)O)CCC34C)C2(C)C)C(O)C(OC2OC(CO)C(O)C(OC3OC(CO)C(O)C(OC4OC(COC5OC(CO)C(O)C(O)C5O)C(O)C(O)C4O)C3O)C2O)C1O (stereo not drawn) | 9.92% (inactive) |  |  |  | 1.9% [at 11.2 µM] (inactive) | -5.36% [at 11.2 µM] (inactive)
COC(=O)C1=CO[C@@H](O[C@@H]2O[C@H](CO)[C@@H](O)[C@H](O)[C@H]2O)[C@H]2[C@@H]1C=C[C@@]21C=C([C@H](C)O)C(=O)O1 | 13.4% (inactive) | inactive | inactive |  |  | 
O=C(Nc1ccccc1C(=O)Nc1ccc(CCO)cc1)c1ccc([N+](=O)[O-])cc1 | -29.5% (inactive) | inactive | inactive |  |  | 
COc1cc(C(=O)OC[C@H]2O[C@H](O[C@@]3(CO)O[C@@H](CO)[C@H](O)[C@H]3O)[C@H](O)[C@@H](O)[C@@H]2O)ccc1O | -1.53% (inactive) | inactive | inactive |  |  | 
COC(=O)CCSCc1ccc(-c2onc(C)c2NC(=O)OC(C)c2ccccc2Cl)cc1 (stereo not drawn) | -5.25% (inactive) | inactive | inactive |  |  | 
C=C1C[C@@]23CC[C@@H]4[C@](C)(C(=O)O)CCC[C@@]4(C)C2=CC[C@H]1C3 | 0.763% (inactive) | inactive | inactive |  |  | 
COC12CC3C(C(C)C1=CC(=O)O2)C(O)C(OC(C)=O)C1C(C)(C)C(OC(C)=O)CCC31C (stereo not drawn) | -3.05% (inactive) | inactive | inactive |  |  | 
NC(=O)[C@H](Cc1ccccc1)NC(=O)[C@H](CCCN=C(N)N)NC(=O)C12CC3CC(CC(C3)C1)C2 | -9% (inactive) |  |  |  | 0.973% [at 11.2 µM] (inactive) | -5.76% [at 11.2 µM] (inactive)
COC(=O)C1=COC(O[C@@H]2O[C@H](COC(=O)/C=C/c3ccc(O)cc3)[C@@H](O)[C@H](O)[C@H]2O)C2C(CO)=CCC12 (stereo partly drawn) | -23.7% (inactive) | inactive | inactive |  |  | 
O=C1CCC=CC1(O)C(=O)OCc1ccccc1O[C@@H]1O[C@H](CO)[C@@H](O)[C@H](O)[C@H]1O (stereo partly drawn) | 15.3% (inactive) | inactive | inactive |  |  | 
CC(C)(C)OC(=O)N1CCC(OCc2nc(-c3ccncc3)no2)CC1 | -3.34% (inactive) | inactive | inactive |  |  | 
COC(=O)/C=C/C=C/C(=O)OC1C=C2COC(=O)C2(O)C2(C)CCCC(C)(C)C12 (stereo not drawn) | -4.58% (inactive) | inactive | inactive |  |  | 
